PubChem BioAssay AID589 (National Center for Advancing Translational Sciences (NCATS), 2007)
Among all 59,000 compounds or so, about 6,200 (11%) were called active. Not shown: some 9% with an inconclusive outcome. The sample holds actives, similar compounds and a random draw of the others, so the mix is not that of the screen. No stated cut-off is given here; in the data, active means max dye-equivalent concentration above about 10 nM; inconclusive means mostly about 1.1 nM to 9.6 nM; inactive means weaker than that.

Assay: qHTS Assay for Spectroscopic Profiling in 4-MU Spectral Region
Conditions: compound autofluorescence, 340/450 nm, 4-MU equivalents; stronger effect = higher value
Description: NIH Molecular Libraries Screening Centers Network [MLSCN] NIH Chemical Genomics Center [NCGC] […] Occasionally, the artifactual effect may originate from the compounds own spectral or other biophysical properties which generally tend to track its assay concentration. Pre-screening/profiling the library with respect to the compounds spectral properties should help one exclude false positives early on. While the most informative fluorescent profiling data set is obtained by performing a full excitation and emission scan of each well by using a monochromator-based plate reader, such an approach is practical only on a very limited scale as scanning each well requires long time. An alternative approach, applied here, is to perform plate reader scans using selected excitation and emission wavelength pairs to generate a multidimensional relational database that correlates compound concentration and the respective relative fluorescence intensity at a given wavelength set. A standard curve of 4-methylumbelliferone (4-MU) present on each plate as six-point concentration series, was used to compute a normalized fluorescence response, termed dye-equivalent concentration, for each compound at each concentration.
NCGC Assay Protocol Summary: Buffer: 100 mM Tris buffer, pH 8.0 Dye standard plate: The wells in columns 1 through 4 of a Kalypsys polypropylene 1536-well compound plate were filled with standard solutions of fluorophore corresponding to the spectral region of interest. Solutions of 4-MU were placed in the following wells: A1, B1: 3 mM, A2, B2: 300 uM, A3, B3: 30 uM, A4, B4: zero (DMSO), C1, D1: 3 uM, C2, D2: 900 nM, C3, D3: 300 nM, C4, D4: zero (DMSO). Assay Steps: Six uL of buffer were dispensed to 1536-well Greiner black plates. Compounds and dye standards (23 nL) were transferred via Kalypsys PinTool. The plates were incubated for 15 min at room temperature, and then read on ViewLux (Perkin-Elmer) High-throughput CCD imager using 340 nm and 450 nm excitation and emission filter set. Keywords: NIH Roadmap, MLSCN, MLI, MLSMR, qHTS, NCGC, Fluorescent Profiling, 4MU, 4-MU

Compound | max dye-equivalent concentration
O=C(CSc1nnnn1-c1ccc2c(c1)CCC2)Nc1ccc2c(c1)OCCO2 | inactive
O=C(O)CCC(=O)N(Cc1cccs1)Cc1cccs1 | inactive
CCn1c(CSc2ncccn2)nnc1SCC(=O)N1c2ccccc2CC1C (centres undefined) | inactive
Cc1cc(NC(=O)CCC(=O)N(c2cccc(F)c2)C(C(=O)NC2CCCC2)c2ccncc2)no1 (centres undefined) | inactive
O=C(CCn1c(=S)[nH]c2ccccc2c1=O)NCCCN1CCCC1=O | inactive
Cc1noc(C)c1C(=O)OCC(=O)/C=C1\N(C)c2ccccc2C1(C)C | 150 nM (active)
Nc1ccc2[nH]cc(CCC(=O)O)c2c1 | inactive
CNc1ncnc2ccc(-c3cccc(NS(C)(=O)=O)c3)cc12 | inactive
O=C1CC(c2cccc(F)c2)C2=C(CCCC2=O)N1 (centres undefined) | inactive
O=C(COC(=O)CCC(=O)c1cccs1)NCc1ccco1 | inactive
COc1ccc(-c2noc(CN(C)S(=O)(=O)c3ccc(C)cc3)n2)cc1 | inactive
CCCC(=O)Nc1c(O)c2ccccc2[nH]c1=O | inactive
COc1ccc(OC)c(CNC(=O)C2CCCN(c3nc4ccccc4o3)C2)c1 (centres undefined) | inactive
COc1ccc(OCC(=O)OCCN(C)C)cc1 | inactive
O=C(CSc1n[nH]c(-c2cccnc2)n1)Nc1ccnc2ccccc12 | inactive
O=C(COc1ccccc1)N1CCc2ccccc2C1 | inactive
CCN(CC(=O)Nc1ccc2c(c1)OCCO2)Cc1cc(=O)oc2cc(C)c(C)cc12 | inactive
COCCn1c(=O)c(-c2cccs2)nc2cncnc21 | 74 nM (active)
C=CCNc1nnc(C)c2ccccc12 | inactive
CS(=O)(=O)c1ccc2nc(NC(=O)CN3CCCCCC3)sc2c1 | inactive
Cc1ccc(C(C(=O)NCc2ccco2)N(CC2CCCO2)C(=O)Cn2nnc3ccccc32)cc1 (centres undefined) | inactive
CC(=O)NC1=NC(=O)CS1 | inactive

Compound | max dye-equivalent concentration
Cc1cc2ccccc2n2c(SCC(=O)N3CCN(C(=O)c4ccco4)CC3)nnc12 | inactive
O=C1C2(c3ccccc3)CN(CCCO)CC1(c1ccccc1)CN(CCCO)C2 | inactive
C#CCNc1nc(C(C)C)nc2c1nnn2Cc1ccccc1F | inactive
CCOc1cccc(-c2nn3c(-c4ccccn4)nnc3s2)c1 | inactive
CCOC(=O)c1cc(NC(=O)SCC(=O)O)c(C)nc1C | inactive
O=C(c1ccco1)N1CCN(CC(=O)N(C2CCCCC2)C2CCS(=O)(=O)C2)CC1 (centres undefined) | inactive
Cc1ccc(C(=O)COc2cccc(NC(=O)c3ccco3)c2)cc1 | inactive
COc1cccc(-c2nc(S(=O)(=O)c3ccccc3)c(N3CCOCC3)o2)c1 | inactive
COC(=O)Cc1csc(Nc2c(C)n(C)n(-c3ccccc3)c2=O)n1 | inactive
OCCN1CCN(CC/C=C2\c3ccccc3Sc3ccc(C(F)(F)F)cc32)CC1 | inactive
Cn1c(=O)n(C)c2cc(CNc3ccc(N4CCOCC4)c(C(=O)O)c3)ccc21 | 18 nM (active)
Cc1ccc2c(c1)sc1ncc(NC(=O)c3ccccc3)c(=O)n12 | 55 nM (active)
COc1ccc(OC)c(NC(=O)Cn2c(=O)oc3ccccc32)c1 | inactive
COc1ccccc1NC(=O)C1=C(C)NC2=C(C(=O)CCC2)C1c1ccc(C)o1 (centres undefined) | 16 nM (active)
CCCCCCC(=O)N(O)C1CC(=O)N(c2ccccc2)C1=O (centres undefined) | inactive
NC(=NC(=O)c1ccccc1)C1=C(O)CCC1=O | inactive
Cc1ccc2cccc(O)c2[n+]1[O-] | 17 nM (active)
CCC1(C)Cc2c(sc3nc4n(c(=O)c23)CCCS4)CO1 (centres undefined) | 47 nM (active)
COc1ccc(-n2c(C)nc3c(cnn3-c3ccccc3)c2=O)cc1 | inactive
C(=C\c1ccccc1)/CSc1nnc(-c2cccnc2)n1Cc1ccco1 | inactive
CC(=O)N1CCC(C(=O)Nc2nc(-c3ccccc3)ns2)CC1 | 1800 nM (active)
OCCCN1c2ccccc2Nc2nnc(-c3ccccc3)cc21 | 94 nM (active)

Compound | max dye-equivalent concentration
O=C(C1CCN(S(=O)(=O)c2cccs2)CC1)N1CCCCCC1 | inactive
CSc1nc(N)c(C#N)c(-c2ccccc2Cl)c1C#N | inactive
C[C@]1(O)CC[C@H]2[C@H]3CC=C4N5CCN=C5CC[C@@]4(C)[C@H]3CC[C@@]21C | inactive
COc1ccc(C)cc1NC(=O)c1[nH]c(C)c(C(C)=O)c1C | inactive
CCS(=O)(=O)N1CCC(C(=O)N2CCN(c3ccccc3)CC2)CC1 | inactive
COCCCN1C(=O)c2ccc(C(=O)Nc3ccc(OC)cc3OC)cc2C1=O | inactive
COc1ccc(-n2c(SCC(=O)Nc3ccc4c(c3)OCO4)nnc2C(C)N2CCCCC2)cc1 (centres undefined) | inactive
Cc1ccccc1-c1nnn(CC(=O)c2ccc(S(=O)(=O)N3CCCC3)cc2)n1 | inactive
CCN(CC)S(=O)(=O)c1ccc2nc(COC(=O)c3n[nH]c4ccccc34)[nH]c2c1 | inactive
CCC(c1nnnn1Cc1ccco1)N(CCc1ccccc1)Cc1cc2ccc(OC)cc2[nH]c1=O (centres undefined) | inactive
O=C(NCc1ccccn1)c1cnc2sccn2c1=O | inactive
CCOC(=O)c1ccc(N2C(=O)CC(Sc3nc(O)c(CC)c(=O)[nH]3)C2=O)cc1 (centres undefined) | inactive
O=C1c2ccccc2C(O)N1Cc1ccccc1 (centres undefined) | 25 nM (active)
CN(Cc1ccccc1)c1nc2c(c(=O)[nH]c(=O)n2C)n1CCSc1nc2ccccc2[nH]1 | inactive
O=S(=O)(O)c1ccc(O)c2ncccc12.O=S(=O)(O)c1ccc(O)c2ncccc12.[Zn] | inactive
CCN(c1ccccc1)S(=O)(=O)c1cccc(C(=O)O)c1 | inactive
O=C(Nc1ccc(F)cc1)c1cccnc1N1CCOCC1 | inactive
CC(=O)/C(=N\N=C(N)N)c1ccccc1 | inactive
COc1cc([C@H]2c3cc4c(cc3[C@@H](O[C@@H]3O[C@H]5CO[C@@H](C)O[C@]5(O)C[C@H]3O)[C@@H]3COC(=O)[C@H]23)OCO4)cc(OC)c1O | inactive
Cc1ccccc1OCCC(=O)Nc1c(C)n(C)n(-c2ccccc2)c1=O | inactive
CCOc1ccccc1Nc1nnc(SCC(=O)Nc2cc(C)on2)s1 | inactive
Cc1ccc(S(=O)(=O)c2nc(NCCCn3ccnc3)sc2Cl)cc1 | inactive

Compound | max dye-equivalent concentration
CCCN1C2=C(C(=O)CCC2)C(c2ccc(O)c(Br)c2)C2=C1CCCC2=O | 78 nM (active)
CN1CCN(c2ncc3nc(-c4ccc(Cl)cc4)c(=O)n(-c4ccccc4)c3n2)CC1 | 52 nM (active)
COc1ccccc1Cc1nc(-c2ccc(C)cc2)no1 | 16 nM (active)
COc1ccc2nc(NC3=NCN(CC4CCCO4)CN3)nc(C)c2c1 (centres undefined) | 92 nM (active)
Cc1cc(C)n(-c2nc(SCC(=O)N3CCCC3)c3c4c(sc3n2)CCCC4)n1 | inactive
CC(=O)Nc1cccc(-c2cnc3ccccc3n2)c1 | inactive
O=C(Cn1nnc(-c2ccc3c(c2)OCO3)n1)NCc1ccco1 | inactive
O=C(Nc1ccc2c(c1)nc1n2CCCCC1)c1cc(S(=O)(=O)N2CCOCC2)ccc1Cl | inactive
Cc1nc(-c2ccc(NC(=O)c3cccs3)cc2)cs1 | 220 nM (active)
COc1ccc(OC)c(N=Cc2c(O)[nH]c3ccccc23)c1 | 59 nM (active)
CCCCn1nnnc1NCc1cc(OC)c(OC)c(OC)c1 | inactive
O=C(c1ccc2c(c1)OCCO2)C1CCN(S(=O)(=O)c2cccc(F)c2)CC1 | 12 nM (active)
c1ccc(-c2oc3ncnc(N4CCOCC4)c3c2-c2ccccc2)cc1 | 11 nM (active)
Cc1nc2ccc(NC(=O)N3CCC(c4ccccc4)C3)cc2nc1C (centres undefined) | 550 nM (active)
O=C(O)CCCc1ccccc1 | inactive
CCn1nc(C(=O)OCC(=O)N2c3ccccc3CC2C)c2ccccc2c1=O (centres undefined) | inactive
Cc1ccc(S(=O)(=O)N2CCC(C(=O)OCC(=O)N3CC(=O)Nc4ccccc43)CC2)cc1 | inactive
O=C(O)c1ccc(NC(=O)C2CCCCC2)cc1 | inactive
CN1c2ccccc2-c2nc3ccccc3n2C1c1ccco1 (centres undefined) | 2800 nM (active)
CCOc1ccccc1Oc1cn[nH]c1-c1ccc(OC)cc1O | inactive
CCOc1ccc(NC(=O)CC2NCCNC2=O)cc1 (centres undefined) | inactive
COc1cc(OC)cc(C(=O)Nc2ccc(-c3nc4ccccc4o3)c(O)c2)c1 | 330 nM (active)

Compound | max dye-equivalent concentration
O=C(NCCCNC(=O)NC1CCCCC1)NC1CCCCC1 | inactive
CC(C)(C)n1nnnc1C(c1ccc2ncccc2c1)N1CCSCC1 (centres undefined) | inactive
c1coc(-c2nc3nc4ccccc4n3nc2-c2ccco2)c1 | inactive
O=C(Nc1cccc2c1CCCC2)C1CCN(C(=O)NC2CCCCC2)CC1 | inactive
Cc1ccc2nc(NC3=NCN(CCc4ccccc4)CN3)nc(C)c2c1 | inactive
CCOC(=O)c1c(NC(=O)CSc2nnc(Cc3csc(N)n3)n2C)sc(C)c1C | inactive
CCn1c(COc2ccc(OC)cc2)nnc1SCC(=O)Nc1cc(OC)ccc1OC | inactive
Oc1ccc2nc(Cc3ccccc3)[nH]c2c1 | inactive
CCS(=O)(=O)NCCc1ccc(OC)c(OC)c1 | inactive
N#Cc1c2c(c(-c3ccccc3)[nH]c1=O)CCCC2 | 16 nM (active)
CCC(=O)Nc1nc(OC)cc(OC)n1 | inactive
O=C(CCCn1c(SCC(=O)c2ccc(F)cc2)nc2ccccc2c1=O)NCc1ccco1 | inactive
CCOC(=O)c1sc(N(Cc2ccccc2)C(=O)CN2C(=O)CN(C)C2=O)nc1C | inactive
O=C(NCc1ccco1)c1nc(-c2ccccc2)n(-c2ccccc2)n1 | inactive
CCCn1c(SCC(=O)N2CCc3ccccc32)nnc1-c1ccncc1 | inactive
COCCNC(=O)c1ccccc1-c1nc(-c2ccccc2Cl)no1 | inactive
CC1CCc2c(sc(NC(=O)c3ccc(Cn4cc(Br)cn4)o3)c2C(N)=O)C1 (centres undefined) | 100 nM (active)
COCCn1c(=O)[nH]c2cc(C(=O)NCc3cccnc3)ccc2c1=O | 41 nM (active)
COc1ccc(C(=O)N2CCC3(CCCN(C(c4ccccc4)c4ccccc4)C3)CC2)cc1 | inactive
c1ccc2c(c1)OCC(c1nn3cnnc3s1)O2 (centres undefined) | inactive
Cc1ccccc1NC(=O)c1ccccc1 | inactive
